High-throughput results (PubChem BioAssay)
This is a sample that favours compounds with a hit; in the whole collection about 4.5% have one here.
hgDAF12 agonist = H. glycines DAF-12 receptor agonists, primary screen, cell-based, luminescence, HEK293, GAL4 fusion, UAS-luciferase. Nuclear hormone receptor DAF-12 (Heterodera glycines), GAL4 fusion. HEK293 GAL4-hgDAF12 UAS-luciferase reporter, agonist luminescence; normalized to butyrate control. activation, % at 6.8 µM. 1.8% of 370,000 active;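 active means activation above a cutoff set at the mean of all screened compounds plus 3 SD, cut at about 10% in these data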;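 further: 0% = DMSO wells and 100% = sodium butyrate wells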
DAX1 inh-1 = DAX1 (NR0B1) inhibitors on StAR promoter, primary screen, cell-based, luminescence, SF-1 (NR5A1), full-length DAX-1; 1.1% of 370,000 active; HEK293T StAR-luciferase reporter, SF-1/DAX-1 repression relief; inhibition, % at 6.8 µM;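 active means inhibition above the mean over all tested compounds plus 3 SD, cut at about 3.6% in these data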;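 further: 0% = DAX-1 cells with DMSO and 100% = cells lacking DAX-1 with DMSO; higher inhibition means more luminescence from relief of DAX-1 repression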
DAX1 inh-2 = DAX1 (NR0B1) inhibitors, primary screen, cell-based, HEK293, Gal4-DAX1, luciferase luminescence; AID 504766, 2011; HEK293 Gal4-DAX1 luciferase reporter; inhibition, % at 6.75 µM; 0.99% of 340,000 active;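 active means inhibition above the mean over all tested compounds plus 3 SD, cut at about 4.2% in these data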;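 further: 0% = DAX1-transfected cells with DMSO and 100% = empty-vector control cells with DMSO; inhibition shows as a rise in luminescence from relieved DAX1 repression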
Target sequence (P51843 207-470 limits assumed): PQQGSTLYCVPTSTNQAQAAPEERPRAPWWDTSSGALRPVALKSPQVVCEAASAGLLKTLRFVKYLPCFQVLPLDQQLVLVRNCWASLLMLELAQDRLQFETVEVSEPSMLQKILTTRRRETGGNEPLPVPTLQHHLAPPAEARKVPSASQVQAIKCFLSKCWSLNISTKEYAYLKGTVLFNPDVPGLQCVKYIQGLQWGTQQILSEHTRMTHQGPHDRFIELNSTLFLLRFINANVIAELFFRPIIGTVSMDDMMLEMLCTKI
ssDAF-12 act = S. stercoralis DAF-12 nuclear receptor activators, primary screen, cell-based, luminescence, HEK293, GRIP1 co-expression, lit1-tk-luc; HEK293 ssDAF-12/GRIP1 lit1-tk-luc reporter; % of 3 µM dafachronic acid response; activation, % at 6.8 µM; 1% of 370,000 active;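 active means activation above the mean over all tested compounds plus 3 SD, cut at about 0.9% in these data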;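 further: 0% = DMSO-only wells and 100% = 3 µM delta7-dafachronic acid wells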
hcDAF12 agonist = H. contortus DAF-12 nuclear receptor activators, primary screen, cell-based, luminescence, HEK293, lit1-tk-luc reporter | HEK293 hcDAF-12 lit1-tk-luc reporter; 0% DMSO, 100% Δ7-dafachronic acid | activation, % at 6.8 µM | 1.4% of 370,000 active | AID 652067, 2013;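 active means activation above the mean of all tested compounds plus 3 SD, cut at about 5.5% in these data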;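 further: 100% = response to 3 µM Δ7-dafachronic acid high control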
FXN GAA850 act = FXN promoter activators, primary screen, cell-based, luciferase luminescence, HEK293 lucGAA850; HEK293 lucGAA850 FXN promoter luciferase reporter, 24 h; percent of 10 µM SAHA response; activation, % at 6 µM; 0.56% of 360,000 active;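 active means activation above the average of all compounds screened plus 3 SD, cutoff fixed separately per campaign, cut at about 7.5% in these data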;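 further: 0% = DMSO wells and 100% = 10 µM SAHA wells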
Active calls of the source: *.

Cc1cc(-c2nc3ccccc3o2)c2ccccc2n1 was read as hgDAF12 agonist 1.0, DAX1 inh-1 -1.3, DAX1 inh-2 0.9, ssDAF-12 act 1.2*, hcDAF12 agonist 2.4 and FXN GAA850 act 5.8.
O=C(NNC(=S)Nc1ccccc1)c1cc(Br)ccc1Cl was read as hgDAF12 agonist 3.9, DAX1 inh-1 0.1, DAX1 inh-2 -0.5, ssDAF-12 act -0.2, hcDAF12 agonist 6.1* and FXN GAA850 act -0.1.
For O=c1c2cc3cc(Cl)ccc3nc2ncn1CCc1c[nH]c2ccccc12 the results were hgDAF12 agonist 4.6, DAX1 inh-1 0.6, ssDAF-12 act 1.5* and hcDAF12 agonist 5.5.
For COc1ccc(-c2ccc3c(n2)CCCN3Cc2ccccc2C(F)(F)F)cc1 the results were hgDAF12 agonist 8.1, DAX1 inh-1 4.2*, ssDAF-12 act -0.5 and hcDAF12 agonist 1.5.
Screening O=C(CSc1nnc(-c2cccnc2)n1-c1ccc(Cl)cc1)Nc1ccccc1-c1ccccc1 returned hgDAF12 agonist -2.0, DAX1 inh-1 -1.2, ssDAF-12 act -1.5 and hcDAF12 agonist -2.5.
`Nc1[nH]c(C(=O)c2ccccc2)c(-c2ccc3ccccc3c2)c1C(=O)NCc1ccc(F)cc1` gave hgDAF12 agonist -3.1, DAX1 inh-1 1.1, ssDAF-12 act 0.0 and hcDAF12 agonist -0.3.
Screening COc1cc(NC(=O)C2CCCN(S(=O)(=O)c3cccs3)C2)cc(OC)c1 (stereo not drawn) returned hgDAF12 agonist 5.0, DAX1 inh-1 -0.6, ssDAF-12 act -1.4 and hcDAF12 agonist -2.9.
COCC(C)NC(=S)Nc1ccccc1[N+](=O)[O-] (stereo not drawn) was read as hgDAF12 agonist -1.8, DAX1 inh-1 0.1, DAX1 inh-2 0.7, ssDAF-12 act 2.4*, hcDAF12 agonist 3.8 and FXN GAA850 act 1.2.
`CC1(C)c2ccccc2-c2nc3ccccc3cc2C1O` (stereo not drawn) gave hgDAF12 agonist 4.1, DAX1 inh-1 -0.1, DAX1 inh-2 1.1, ssDAF-12 act 0.0, hcDAF12 agonist 3.6 and FXN GAA850 act 3.4.
Screening CCOC(=O)[C@]12CCCC=C1N(CCCOC)C(=O)[C@@H]2CC(=O)NCc1cccc2ccccc12 returned hgDAF12 agonist -1.9, DAX1 inh-1 -0.4, ssDAF-12 act -0.8 and hcDAF12 agonist -2.3.
O=C(O)c1ccccc1SCC(=O)N1CCc2ccccc21 was read as hgDAF12 agonist 2.9, DAX1 inh-1 0.9, DAX1 inh-2 -0.9, ssDAF-12 act 7.6*, hcDAF12 agonist 2.0 and FXN GAA850 act 1.4.
`CC(c1ccc(F)cc1)n1cc(C(=O)NCCN(C)C)nn1` (stereo not drawn) gave hgDAF12 agonist -0.2, DAX1 inh-1 0.3, DAX1 inh-2 5.5*, ssDAF-12 act -0.7, hcDAF12 agonist -0.8 and FXN GAA850 act 0.1.
CC(=O)c1cccc(NC(=O)c2sc3nc4n(c(=O)c3c2C)CCCCC4)c1 was read as hgDAF12 agonist -2.1, DAX1 inh-1 0.4, DAX1 inh-2 -1.7, ssDAF-12 act -1.4, hcDAF12 agonist -0.5 and FXN GAA850 act 2.0.
Screening CCc1ccc(Nc2nc(C)cc(C)n2)cc1 returned hgDAF12 agonist 10.7*, DAX1 inh-1 0.5, DAX1 inh-2 0.2, ssDAF-12 act -0.5, hcDAF12 agonist 3.1 and FXN GAA850 act 1.9.
`CC(C)[C@@H](C)/C=C/[C@@H](C)[C@H]1CC[C@@H]2[C@]1(C)CCC1[C@]23C=C[C@]2(C[C@@H](O)CC[C@]12C)N(c1ccc(F)cn1)O3` (stereo partly drawn) gave hgDAF12 agonist 3.1, DAX1 inh-1 1.3, ssDAF-12 act -0.1 and hcDAF12 agonist 1.7.
For CCOC(=O)c1sc(NC(=O)CSc2nncn2C)nc1C the results were hgDAF12 agonist 4.3, DAX1 inh-1 -0.4, DAX1 inh-2 5.2*, ssDAF-12 act -1.6, hcDAF12 agonist 1.2 and FXN GAA850 act 1.4.
O=C1C2C3C=CC(C4CC34)C2C(=O)N1/N=C/c1ccc(-c2ccc([N+](=O)[O-])cc2)o1 (stereo not drawn) was read as hgDAF12 agonist 4.0, DAX1 inh-1 0.0, DAX1 inh-2 -0.6, ssDAF-12 act -0.9, hcDAF12 agonist 0.1 and FXN GAA850 act 2.2.
Screening CNC(=O)c1ccc(-c2ccc(F)cc2)s1 returned hgDAF12 agonist 4.9, DAX1 inh-1 2.1, DAX1 inh-2 0.6, ssDAF-12 act -0.7, hcDAF12 agonist 5.5 and FXN GAA850 act 3.8.
Screening COc1ccc(OCC(O)CN2CCN(Cc3ccc4c(c3)OCO4)CC2)cc1 (stereo not drawn) returned hgDAF12 agonist -1.1, DAX1 inh-1 -0.9, DAX1 inh-2 -1.7, ssDAF-12 act -1.1, hcDAF12 agonist -1.9 and FXN GAA850 act 2.0.
For COc1ccc(-c2cc(C(=O)N(C3CCCCC3)C3CCCCC3)no2)cc1 the results were hgDAF12 agonist -1.6, DAX1 inh-1 -0.9, ssDAF-12 act -0.9 and hcDAF12 agonist 0.5.
Screening CCN1CCN(C(=O)CSCc2nc(-c3ccc(OC)c(OC)c3)oc2C)CC1 returned hgDAF12 agonist 3.2, DAX1 inh-1 0.0, DAX1 inh-2 1.4, ssDAF-12 act -1.3, hcDAF12 agonist 4.9 and FXN GAA850 act 0.6.
`Cc1ccc(C(=O)NC(=S)N(C)C2CCCCC2)cc1` gave hgDAF12 agonist 10.5*, DAX1 inh-1 3.2, DAX1 inh-2 0.1, ssDAF-12 act 0.3, hcDAF12 agonist 4.0 and FXN GAA850 act 1.7.
Screening CC(C)C[C@H](NC(=O)c1ccco1)C(=O)N1CCC[C@H]1C(=O)NCc1ccccc1 returned hgDAF12 agonist 0.9, DAX1 inh-1 -0.6, ssDAF-12 act -0.8 and hcDAF12 agonist -0.6.
`O=C(Nc1nc2ccccc2[nH]1)c1ccccc1O` gave hgDAF12 agonist 11.4*, DAX1 inh-1 1.6, DAX1 inh-2 1.4, ssDAF-12 act 1.2*, hcDAF12 agonist 4.5 and FXN GAA850 act 0.3.
For CCOC(=O)[C@]12CCCC=C1N(Cc1ccc(OC)cc1)C(=O)[C@@H]2CC(=O)NCCCN1CCCC1=O the results were hgDAF12 agonist -2.8, DAX1 inh-1 -0.9, ssDAF-12 act -1.4 and hcDAF12 agonist -2.3.
Screening C=CCN1C(=O)[C@@H](CC(=O)NCCCN2CCCC2=O)[C@]2(C(=O)OC)CCCCC=C12 returned hgDAF12 agonist -0.2, DAX1 inh-1 -0.2, ssDAF-12 act -1.5 and hcDAF12 agonist -1.4.
COc1ccc2nc(N/C(N)=N/S(C)(=O)=O)nc(C)c2c1 was read as hgDAF12 agonist 1.5, DAX1 inh-1 0.4, DAX1 inh-2 4.6*, ssDAF-12 act -0.2, hcDAF12 agonist -0.8 and FXN GAA850 act 2.6.
